High-throughput results from PubChem BioAssay.
Shiga toxin inh = blocks Shiga toxin action in Vero cells; 290,000 tested, 9.2% active; inhibition, % at 38.7 µM; AID 2315; Vero cells, Shiga toxin protein synthesis inhibition reporter; in the data active = inhibition mostly above about 28%, no sharp cut-off; inactive = mostly below about 43%; note: 0% is about no effect
Pf growth 48h = P. falciparum growth inhibition at 48 hours (one generation); P. falciparum luciferase growth in erythrocytes, 48 h; AID 504832; Potency, µM (doses to about 28.7 µM), for inactives: at the highest dose activity change, negative = inhibition, most hits filed as inhibitors; 310,000 tested, 5.9% active; note: potency is the fitted concentration of half-maximal effect; % is set by controls: 0 for no effect and ±100 for the full control effect
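First compound was added to culture medium, then infected red cells at 0.1% parasitemia and 2% hematocrit (final). After incubation at 37 C under 5% CO2, luciferase detection reagent was dispensed and light output recorded.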
HCMV antiviral = human cytomegalovirus inhibition | HFF cells, HCMV-luciferase reporter, 72 h; stronger effect = lower value | activity change, negative = inhibition, % at 57.5 µM | 410,000 tested, 4.5% active | AID 1259415; in the data active = activity change below about -60%; inconclusive = no clear call, values can overlap the other calls; inactive = above about -39%; note: % is set by controls: 0 for no effect and ±100 for the full control effect
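Screen run at 2 compound doses on HFFs infected with reporter HCMV, MOI 1 PFU/cell. Luciferase activity from cell lysates at 72 h post infection gave inhibition relative to buffer-only and Salinomycin wells.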
Pf growth 96h = inhibits malaria parasite growth, 96 h; P. falciparum luciferase reporter growth, 96 h; Potency, µM (top dose mostly 28.7 µM), for inactives: top-dose activity change, negative = inhibition, hits mostly inhibitors; 320,000 tested, 6.9% active; AID 504834; note: potency is the fitted concentration of half-maximal effect; % is set by controls: 0 for no effect and ±100 for the full control effect
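Plates of compound plus infected erythrocytes (2% hematocrit, 0.05% parasitemia final) incubate 96 hours, 37 C, 5% CO2. Detection reagent added; reduced luminescence from the parasites' luciferase reporter flags inhibition.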
CHX counter = counter-screen hit for Shiga toxin inhibitors, cycloheximide; cell reporter, cycloheximide protein synthesis inhibition counterscreen; max response, %; 300,000 tested, 12% active; AID 2314; in the data active = max response mostly above about 13%, no sharp cut-off; inactive = mostly below about 14%; note: read at 38.3 µM for the half of the compounds with a filed dose; 0% is about no effect
An asterisk follows results filed as active; i = inactive; ? = inconclusive; nt = no result given; [ ] = remark or other dose. This is a sample that favours compounds with a hit; in the whole collection about 20% have one here. Unless noted, calls come from the whole dose curve; as a rule, active = well fitted inhibition curve with a large enough effect; inconclusive = small, poorly fitted or top-dose-only effect, or another doubt; inactive = no such curve, though single readings can be large or run the other way.

SMILES | Shiga toxin inh | Pf growth 48h | HCMV antiviral | Pf growth 96h | CHX counter
C=CCn1c(SCC(=O)Nc2ccc(F)cc2F)nnc1-c1cnccn1 | 45* | 21% | 17 | 12% | 26*
CCn1c(SCC(=O)N2CCN(c3ccccc3)CC2)nnc1-c1cc2cc(Cl)ccc2o1 | -4 | 10% | -80* | -16% | 1
Cc1ocnc1C(=O)Nc1ccc(Cl)cc1 | 122* | 156% | 67 | 111% | 44*
O=C1OC2(CCCCC2)CC2=C1C1O[C@](CCCCN3C(=O)c4ccccc4C3=O)(Cc3ccccc31)O2 | i | 1.5µM* | nt | ? | -5
COc1ccccc1OCCSc1nc2ccccc2n1CC(=O)O | nt | nt | -5 | nt | nt
O=C(NNC(=O)c1ccc(Br)o1)c1ccc(NC(=O)c2ccccc2)cc1 | 11 | 13% | -32 | -12% | -1
CN1C(=O)C2(Oc3ccccc3C3CC(c4ccccc4)=NN32)c2ccccc21 (configuration not stated) | 78* | 35% | nt | 38% | 28*
Cc1nc(NC2=NCN(CCc3ccccc3)CN2)nc2ccccc12 | 20 | ? | nt | nt | -1
CCOc1ccc(NC(=O)CSC2=Nc3ccccc3C3=NC(CC(=O)NCc4ccc5c(c4)OCO5)C(=O)N23)cc1 (configuration not stated) | nt | nt | 62 | nt | nt
COCCn1c(SCC(=O)Nc2cc(Cl)ccc2OC)nc2c([nH]c3ccccc32)c1=O | nt | nt | 37 | nt | nt
COc1ccc(NC(=O)Nc2cccc(F)c2)c(OC)c1 | 46 | -24%[5.75 µM] | 30 | -18% | 17*
Cc1cc(C)c(NC(=O)Cn2cc3c(n2)CCCC3)c(C)c1 | -3 | 8% | -14 | 5% | 1
CC(=O)c1cc2c(cc1NC(=O)c1ccc(C)cc1)OCCO2 | 12 | 23% | 101 | 27% | 8
CC(C)(C)NC(=O)CSc1nnc(-c2c[nH]c3ccccc23)o1 | 65* | ? | 83 | ? | 28*
CCOC(=O)C1CCC(C(=O)OCC)N1c1ccc(C=O)cc1 (configuration not stated) | nt | nt | 0 | nt | nt
CN(C)CCN(C)C1CN(C2CCCC2)S(=O)(=O)C1 (configuration not stated) | nt | nt | -16 | nt | nt
Cc1ncc([N+](=O)[O-])n1C[C@H](O)CCl | nt | -5%[12.8 µM] | nt | -14%[12.8 µM] | nt
CCCCOc1ccccc1C1C(C(=O)OC)=C(C)N(C)C(C)=C1C(=O)OC | 14 | 13µM* | -27 | 24% | -1
CCC1(C(=O)NC(=Nc2ccccc2)Nc2ccccc2)CCOC1=O (configuration not stated) | nt | nt | -10 | nt | nt
CCOC(=O)c1ccc(S(=O)(=O)Nc2nc3cc(S(=O)(=O)NC4=NCCCCC4)ccc3s2)cc1 | -5 | -1% | 0 | 13µM* | -2
CCOc1ccc(NC(=O)Cn2ncc3ccccc32)cc1 | 74* | 97% | 74 | 31% | 38*
COc1ccc2c(c1)Cc1sc(NC(C)=O)nc1-2 | 72* | 90% | 112 | -10% | 40*
CCCCN(c1ccccc1)S(=O)(=O)c1ccc2c(c1)CCN2C(=O)CCC(=O)O | 14 | ? | -14 | 9.3µM* | -1
Cc1cccc(C)c1NC(=O)C(C1CC1)N1C(=O)C(=O)c2ccccc21 (configuration not stated) | nt | nt | -7 | nt | nt
Cc1ccc(-n2ncc(C(=O)NCCN3CCCC3)c2C2CCN(C(=O)OC(C)(C)C)CC2)cc1 | nt | nt | 0 | nt | nt
SMILES | Shiga toxin inh | Pf growth 48h | HCMV antiviral | Pf growth 96h | CHX counter
c1ccc(-c2ccn3nnnc3n2)cc1 | 74* | 51% | 56 | 54% | 36*
O=C(Cn1c(=O)ccc2cc(S(=O)(=O)N3CCCC3)ccc21)NCc1ccc(F)cc1 | nt | nt | -2 | nt | nt
CCOc1ccccc1NC(=O)Nc1ccccn1 | -19 | ? | -28 | ? | 4
c1ccc(COc2ccc3nocc3c2)cc1 | nt | 29% | 41 | 0% | nt
O=[N+]([O-])c1ccc(N2CCN(c3nc(-c4ccc(Cl)cc4)cs3)CC2)cc1 | -15 | nt | -5 | 7% | -2
COc1ccc(NC(=O)c2ccc(NC(=O)COC(=O)CC(NC(=O)c3ccccc3Cl)c3ccccc3)cc2)cc1 (configuration not stated) | 49 | 35% | 0 | 43% | 22*
CC(Cl)c1cc(-c2ncc(C(F)(F)F)cc2Cl)no1 (configuration not stated) | 84* | -18% | ? | 25% | 23*
